In the library only some 2.3% were active in any assay of this set; here they are far more common.
HTR2A ag = activates the mouse 5-HT2A serotonin receptor; CHO-K1 mHTR2A beta-arrestin complementation, luminescence; percent of 30 µM serotonin response; activation, % at 7.6 µM; P35363; actives 0.66% (n = 360,000);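 active = activation above a run cutoff, the mean activation of all tested compounds plus 3 SD, cut at about 14% in these data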;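 also: 0% = plate median of compound wells and 100% = 30 µM serotonin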
B2AR ag = human beta-2 adrenergic receptor agonism by FAP. response, % (concentration not given with the values). P07550. actives 0.43% (n = 340,000). Am2.2-beta2AR cells, FAP receptor internalization, flow cytometry;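 active = response above a set limit, near 3 SD of response in nonfluorescent compounds, cut at about 42% in these data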
ABHD5 PLIN5 PPI = inhibitors of human ABHD5-perilipin-5 interaction | inhibition, % at 4 µM | Split G. princeps luciferase complementation, luminescence, 4 h | actives 0.78% (n = 360,000) | Q00G26+Q8WTS1;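 active = inhibition above the mean inhibition across every tested compound plus 3 SD, cut at about 22% in these data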;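 also: 0% = DMSO only wells and the 100% control is not disclosed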
NTR1 ag = NTR1 (human) agonism; actives 0.17% (n = 330,000); NTR1-U2OS beta-arrestin-GFP spot imaging, agonist mode; P30989; activation, % at 20 µM;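 active = activation at or above 40% of the spot to cytoplasm intensity ratio, with at least 20 cells analyzed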;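 also: 0% = DMSO without peptide and 100% = 100 nM NTR1 peptide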
Target sequence (P30989 whole entry, looked up): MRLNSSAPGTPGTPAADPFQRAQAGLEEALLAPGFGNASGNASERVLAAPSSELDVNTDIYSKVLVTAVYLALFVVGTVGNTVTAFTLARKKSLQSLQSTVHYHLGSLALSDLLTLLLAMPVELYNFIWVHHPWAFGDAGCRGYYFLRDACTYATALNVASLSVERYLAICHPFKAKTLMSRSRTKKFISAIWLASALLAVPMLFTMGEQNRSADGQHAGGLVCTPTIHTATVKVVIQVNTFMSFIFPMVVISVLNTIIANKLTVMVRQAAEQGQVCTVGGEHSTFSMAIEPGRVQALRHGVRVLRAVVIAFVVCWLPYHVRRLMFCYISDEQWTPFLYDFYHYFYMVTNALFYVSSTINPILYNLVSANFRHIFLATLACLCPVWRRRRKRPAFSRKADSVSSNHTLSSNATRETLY
Exocytosis inh = blocks lytic granule exocytosis. TALL-104 LAMP-1 surface exposure, flow cytometry; cells stimulated with thapsigargin and PMA. actives 0.66% (n = 360,000). inhibition, % at 10 µM;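 active = inhibition above about 55%, limit read from the data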
* marks the source's active call; other numbers are inactive results; x = no result given.

SMILES | HTR2A ag | B2AR ag | ABHD5 PLIN5 PPI | NTR1 ag | Exocytosis inh
COC(=O)[C@H](C)N(Cc1ccc(Cl)c(Cl)c1)S(=O)(=O)CCN1CCCC1 | -4 | -2 | 10 | -2 | 5
C=CCSc1nc2ccccc2n1C(=O)/C=C/c1ccc(OC)c(OC)c1 | -2 | 34 | 9 | x | -3
Clc1cccc(Cl)c1CO/N=C/c1cccs1 | 5 | 0 | 8 | -1 | -3
COc1ccc(OC)c(S(=O)(=O)N(C)CC(=O)N2CCOCC2)c1 | 1 | 1 | 3 | 1 | -2
O=[N+]([O-])c1c(Nc2ccccn2)cc(Cl)c2nonc12 | 6 | 63* | -9 | -2 | 97*
C=CC[C@@H](CC(=O)N(CCO)Cc1ccccc1)C(=O)NC[C@H](OC(=O)[C@@H](CC=C)CC(=O)OC(C)(C)C)c1ccccc1 | 2 | -8 | 22* | 5 | -2
O=C1c2cccc3cccc(c23)C(=O)N1c1ccc2ncccc2c1 | 4 | 70* | 3 | 7 | 5
COc1ccccc1C(=O)Nc1ccccc1N1CCCCC1 | -6 | 5 | 5 | 15 | 67*
COc1cccc(CN2CCNC(=O)C2CC(=O)O)c1OC (stereo not drawn) | 14* | 7 | 2 | -1 | 25
CC(=O)c1cccc(NC2c3ccccc3C(=O)N2Cc2ccco2)c1 (stereo not drawn) | 3 | -6 | 7 | 2 | -1
NC(=O)C1CCN(C2=C(Cl)C(=O)c3ccccc3C2=O)CC1 | 1 | 46* | -44 | 0 | 30
CCC(C)(C)n1nnnc1CN(Cc1ccco1)Cc1cc2cc3c(cc2[nH]c1=O)OCO3 | -2 | 0 | 23* | 2 | 2
O=C(NCc1ccccc1)C(C1CC1)n1c(Cc2cc(F)cc(F)c2)nc2ccccc21 (stereo not drawn) | -2 | x | -3 | x | -3
Cc1ccc(OCC(=O)Nc2ccccc2C(N)=O)cc1 | -6 | 1 | 2 | 1 | 10
CCCc1cc(-c2nc(N)ncc2-c2ccc3c(c2)OCCCO3)c(O)cc1OC | 1 | 13 | -12 | 49* | 31
O=C(c1ccc2c(c1)OCCO2)C1CCN(C(=O)Nc2ccc(F)cc2)CC1 | 4 | 8 | -6 | -1 | 18
CC(=O)Nc1ccc(C2=NNC(=Nc3cccc(S(=O)(=O)N(C)C)c3)SC2)cc1 | 3 | -3 | 58* | -1 | 1
Clc1ccc(-c2ccc(/C=N/Nc3cc(N4CCOCC4)nc(N4CCOCC4)n3)o2)cc1 | -1 | 27 | 2 | 6 | 83*
CC(=O)OCCCNc1cc(Sc2ccc(Cl)cc2)c2nonc2c1[N+](=O)[O-] | 2 | 50* | -1 | x | 64*
Cc1ccc(NC2=C/C(=N/S(=O)(=O)c3cccs3)c3ccccc3C2=O)cc1 | -3 | 43* | -4 | 14 | 6
COc1cccc(OC)c1-c1nn2c(-c3cc(-c4ccccc4)n[nH]3)nnc2s1 | 2 | 100* | -3 | 3 | -12
Cc1ccc2sc(N(CCN(C)C)C(=O)c3ccc4ccccc4c3)nc2c1C | 0 | 0 | 6 | 5 | -3
CCCN1C(=O)/C(=C/c2nc3ccccc3c(=O)[nH]2)c2ccccc21 | 1 | -5 | 1 | 9 | -1
O=C(Nn1c(COc2ccccc2)nc2ccccc2c1=O)C(Cl)(Cl)Cl | 5 | 16 | 0 | 2 | 79*
Cc1nc2ccccn2c1C(=O)N=Nc1c(O)n(CCC(C)C)c2ccccc12 | 3 | 45* | -4 | 4 | 71*
SMILES | HTR2A ag | B2AR ag | ABHD5 PLIN5 PPI | NTR1 ag | Exocytosis inh
Cc1ccc2c(c1)C(=O)c1ccccc1CS2=O (stereo not drawn) | -2 | -6 | -1 | 1 | -3
CC1(c2cccc(Br)c2)NC(=O)N(CC(=O)Nc2ccc(F)cc2)C1=O (stereo not drawn) | 14 | -4 | -2 | 0 | 0
NC(N)=NN=C(c1ccc(F)cc1)c1ccc(C(F)(F)F)cc1 | -1 | 13 | 3 | x | 57*
O=C(NCCc1cccc(Cl)c1)c1cccc(-n2cnnn2)c1 | -4 | -2 | -2 | 4 | -1
CN(C(=O)c1ccc(NC(=O)C2CCCN(C(=O)OC(C)(C)C)C2)cc1)C1CC1 (stereo not drawn) | 5 | 0 | 1 | -2 | 6
O=c1c2c([N+](=O)[O-])cc([N+](=O)[O-])cc2sn1-c1ccc(Br)cc1 | -1 | -1 | -18 | 5 | 92*
O=C(OCC(=O)c1ccc[nH]1)c1cncc(Br)c1 | 15* | 0 | 2 | 1 | 0
CCN1C(=O)[C@H]2[C@@H](c3ccc(Cl)cc3)N3C(=O)CN(CC4CC4)C(=O)[C@@]3(C)[C@H]2C1=O | 2 | 0 | 5 | 1 | -3
OC(COCc1cccs1)CN1CCN(c2ccccc2Cl)CC1 (stereo not drawn) | -7 | -3 | 0 | -1 | 0
CN(C)[C@H]1CCN([C@@H]2CS(=O)(=O)N[C@H]2COCc2ccccc2)C1 | 0 | x | 5 | x | -3
CCCCNC(=O)/C(=C\c1ccc([N+](=O)[O-])o1)NC(=O)c1ccccc1 | 5 | -1 | 3 | -1 | 0
C[C@H]1CN([C@@H](C)CO)C(=O)c2cc(NS(=O)(=O)c3ccc(Cl)cc3)ccc2O[C@@H]1CN(C)CC1CCCCC1 | -3 | 1 | 2 | 3 | -2
COCCNC(=O)C1(C)CCN(C(=O)c2cccc(C)c2C)C1 (stereo not drawn) | 0 | x | 2 | x | -8
CCOC(=O)C1CCN(C(=O)CCCn2nc(C)c3c(C)n(-c4ccc(C)cc4)nc3c2=O)CC1 | -3 | -1 | 15 | 0 | -3
CCCc1cc(-c2nc(N)ncc2-c2csc(C)n2)c(O)cc1OC | 4 | -3 | -6 | 10 | 6
O=C1CCC[C@@H]2[C@H](Cc3ccccc3)[C@@H](O)C[C@@H]3CCN1[C@@H]32 | -2 | -3 | 7 | x | 0
CC1(C)C(/C=C/C=C/C=C/C=C2\N(CCCCS(=O)(=O)O)c3ccc4ccccc4c3C2(C)C)=[N+](CCCCS(=O)(=O)[O-])c2ccc3ccccc3c21 | 3 | 58* | 54* | -2 | -23
O=C(NCCc1c[nH]c2ccccc12)c1[nH]c(C(F)(F)F)nc1-c1ccccc1 | -2 | x | -12 | x | 8
Cc1ccc(C2C3=C(CC(C)(C)CC3=O)OC3=C2C(=O)CC(C)(C)C3)cc1 | -5 | -4 | 2 | 6 | 1
N#CC1=C(N)n2c(s/c(=C\c3ccco3)c2=O)=C(C#N)C1c1ccco1 (stereo not drawn) | -3 | -14 | 23* | 10 | 2
COc1ccc(C2CC(c3ccccc3)=NN2c2ccc(S(N)(=O)=O)cc2)cc1 (stereo not drawn) | -2 | -1 | 1 | 23 | -1
COc1cc(NC(=O)c2ccc3c(=O)n(Cc4ccco4)c(=S)[nH]c3c2)cc(OC)c1OC | -4 | 5 | 22* | 8 | -2
COc1ccccc1-c1ccc(/C=C2/C=C(C)OC2=O)o1 | 1 | 14 | 23* | 4 | 10
CC(C)c1ccc(/C=C/c2[nH]c(=O)[nH]c(=O)c2[N+](=O)[O-])cc1 | -2 | 10 | 22* | 3 | -2

Compound activity from PubChem BioAssay.
